In all, about 340,000 compounds went through this assay and about 2,100 (0.62%) were called active.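 Rule for the calls: active = first-screen hits whose inhibition reached a set limit at any dose in the follow-up dose series; inconclusive = inhibition above the set first-screen limit but never retested; inactive = the rest.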 Not all results are given here. Entries with a potency or affinity are not part of this list.
Target: Rac GTPase-activating protein 1 (Homo sapiens) (UniProt Q9H0H5)
Assay: blockers of MgcRacGAP-driven Rac1 GTP hydrolysis – biochemical, ADP Hunter fluorescence, primary and confirmatory, confirmation (AID 624330);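 note: fluorescence reports GDP produced by GAP-driven GTP hydrolysis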
Conditions: MgcRacGAP-stimulated Rac1 GTP hydrolysis, at 30 µM, hits give high values, GST-tagged Rac1 F28L mutant substrate

Chain of Rac GTPase-activating protein 1 (Homo sapiens) (Q9H0H5 whole entry, looked up): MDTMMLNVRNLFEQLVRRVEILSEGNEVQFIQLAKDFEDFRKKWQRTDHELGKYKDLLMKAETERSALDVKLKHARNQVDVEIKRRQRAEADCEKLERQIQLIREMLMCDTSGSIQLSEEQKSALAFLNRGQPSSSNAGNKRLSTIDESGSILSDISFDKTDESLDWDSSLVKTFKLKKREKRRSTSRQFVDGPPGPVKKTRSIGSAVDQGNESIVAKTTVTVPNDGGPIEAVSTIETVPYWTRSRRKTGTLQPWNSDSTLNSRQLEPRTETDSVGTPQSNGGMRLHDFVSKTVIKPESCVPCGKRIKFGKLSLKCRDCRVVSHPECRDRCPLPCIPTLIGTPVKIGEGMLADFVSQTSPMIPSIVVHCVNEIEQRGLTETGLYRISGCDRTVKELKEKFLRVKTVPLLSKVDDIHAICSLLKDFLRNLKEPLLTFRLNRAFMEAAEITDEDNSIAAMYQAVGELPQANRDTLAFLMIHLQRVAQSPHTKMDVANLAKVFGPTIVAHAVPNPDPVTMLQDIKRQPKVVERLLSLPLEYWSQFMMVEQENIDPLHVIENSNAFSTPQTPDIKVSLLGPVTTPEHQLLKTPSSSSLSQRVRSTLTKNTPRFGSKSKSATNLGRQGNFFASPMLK

inhibition, inactive:
CC(=O)C[C@H]1c2cc(C(F)(F)F)ccc2S(=O)(=O)N1c1ccc(N(C)C)cc1 16.3%, COC(=O)C[C@H]1c2cc(F)ccc2S(=O)(=O)N1c1ccc(N(C)C)cc1 22.8%, COc1ccc(-n2ncc3c2CC(C)(C)CC3NC(=O)CCn2cncn2)cc1 (stereo not drawn) 4.79%, COc1ccc(-n2c(=O)c3c(C)c(C)sc3n(Cc3cccc(F)c3)c2=O)c(OC)c1 9.42%, CC(=O)Nc1ccc(NC(=O)Nc2ccccc2)cc1 -3.27%, O=C(Nc1ccccc1)c1ccccc1OCc1ccc(F)cc1 13.5%, CC(=O)Nc1cccc(NC(=O)c2ccccc2OCc2ccccc2)c1 9.89%, Cc1ccc(S(=O)(=O)Nc2ccc(Nc3ccccc3)cc2)cc1 24.2%, CC(=O)Nc1ccccc1 3.65%, CC(C)(C)CC(=O)Nc1ccc(C(N)=O)cc1 5.87%, CC(=O)Nc1ccc(NS(=O)(=O)c2ccccc2)cc1 5.08%, Cc1cccc(NC(=O)CC(C)(C)C)c1 5.55%, COc1cc(-c2ccccc2)[nH]c(=S)n1 9.57%, CC(Sc1nc(=O)cc(N)n1CCc1ccccc1)C(=O)NCc1ccccc1 (stereo not drawn) 3.88%, COc1cccc(NC=C2C(=O)OC(C)(C)OC2=O)c1 6.91%, Cc1cc(C(=O)NNC(=S)NCC2CCCO2)cs1 (stereo not drawn) 9.6%, COc1ccc2c(CC(=O)Nc3nc(C)cs3)coc2c1 7.58%, Cc1ccc(C(=O)N(CC(=O)Nc2ccc(Cl)c(Cl)c2)Cc2ccco2)cc1 2.86%, O=C(CSc1nc(C(F)(F)F)cc(=O)[nH]1)N1CCCCCC1 -0.68%, CC(C)Cn1c(SCC(=O)c2ccc(Cl)s2)nnc1-c1ccco1 11.6%, CC1CC(C)CN(c2cc(=O)n(Cc3ccc(F)cc3)c(=O)[nH]2)C1 (stereo not drawn) 6.97%, COc1ccc(NC(=O)CN(C)S(=O)(=O)c2cccs2)cc1 16%, CCOC(=O)c1nn(-c2ccccc2F)c(-c2ccccc2)c1C(=O)c1ccccc1 5.32%, O=C(O)c1ccccc1C(=O)Nc1ccccc1 -1.51%, CC(OC(=O)COc1ccc(Nc2ccccc2)cc1)C(=O)N(C)c1ccccc1 (stereo not drawn) 24.6%, O=C(O)c1ccccc1C(=O)Nc1ccc(Br)c(C(F)(F)F)c1 8.86%, O=C(O)c1ccccc1-c1ccccc1C(=O)Nc1ccccc1 8.32%, CC(C)C(=O)Nc1ccc(C(=O)c2ccccc2)cc1 4.76%, Cc1cccc(NC(=O)c2ccccc2C(=O)O)c1 3.78%, O=C(Nc1ccc(Nc2ccccc2)cc1)C(Cl)Cl 25.5%, CC(=O)c1ccc(NC(=O)C(C)OC(=O)COc2ccc(C#N)cc2)cc1 (stereo not drawn) 3.94%, Cc1cccc(NS(=O)(=O)c2cccc(C(=O)N3CCCCCC3)c2)c1 7.68%, CCOc1ccc(NC(=O)c2cccs2)c([N+](=O)[O-])c1 9.62%, COc1ccc(COC(=O)N/N=C/c2cccs2)cc1 0.62%, Cc1ccc(/C=C2/SC(=S)N(CCCC(=O)Nc3cc([N+](=O)[O-])ccc3O)C2=O)cc1 3.56%, CCN(CC)CCNS(=O)(=O)c1ccc(Cl)cc1 5.79%, Cc1cc2ncn(-c3ncnc4sc(C)c(C)c34)c2cc1C 6.72%, CC1CCN(C(=O)c2nc[nH]c2C(=O)O[C@H](C)c2ccccc2)CC1 9.03%, CC(=O)Nc1ccc(S(=O)(=O)Nc2nc3ccccc3nc2Nc2ccc(O)c(C(=O)O)c2)cc1 9.87%, Oc1ccc(NCc2cccc(OCc3ccccc3)c2)cc1 9.79%, CCCC(=O)Nc1ccc(Nc2ccccc2)cc1 22.6%, CC(=O)Nc1ccc(S(=O)(=O)Nc2nc3ccccc3nc2Nc2ccccc2)cc1 4.86%, Oc1ccc(NCc2cccc(OCc3ccc(F)cc3)c2)cc1 3.64%, CC(C)CC(=O)Nc1ccc(Nc2ccccc2)cc1 22.4%, O=C(Nc1ccccc1)C1CCCCC1 -3.44%, O=C(Nc1ccccc1)c1ccc(NC(=O)C2CC2)cc1 3.78%, O=C(COC(=O)CNC(=O)c1ccccc1F)Nc1ccc2c(c1)OCO2 4.84%, COC(=O)c1cc(Nc2cc(C)c3ccc(O)cc3n2)cc(C(=O)OC)c1 11.8%, COc1nc(-c2ccccc2)nc(C)c1CC(=O)O 9.59%, Cc1ccc(S(=O)(=O)/N=C(/c2ccc(F)cc2)N(C)C)cc1 8.12%, COCCN(Cc1nc(C2(c3ccc(C)cc3)CCCC2)no1)C(C)C -3.53%, CCOc1ccc(N2C(=O)Nc3ccc(Br)cc3C2(O)C(=O)NCCCN(C)C)cc1 (stereo not drawn) 8.07%, COC(=O)C(CC(=O)c1ccc(C)cc1)n1cccn1 (stereo not drawn) 11.3%, CCOC(=O)c1cnc2ccccc2c1Nc1cccc(C(=O)O)c1 -0.21%, CCSc1nnc(NC(=O)[C@H](C)NC(=O)c2ccccc2Cl)s1 9.72%, CCC(=O)Nc1ccc(NC(=S)Nc2ccccc2)cc1 8.45%, CCC(=O)Nc1ccc(C(=O)c2ccccc2)cc1 10.1%, CC(C)C1N=C2c3ccccc3N=C(SCC(=O)NCCc3ccc(S(N)(=O)=O)cc3)N2C1=O (stereo not drawn) 1.59%, CC(C)C1N=C2c3ccccc3N=C(SCC#N)N2C1=O (stereo not drawn) 10.5%, COc1ccc(Cl)cc1NC(=O)C1Cc2cc(S(=O)(=O)N3CCCC3)ccc2N1C(C)=O (stereo not drawn) 2.38%, COc1ccc(CCNC(=O)COC(=O)CCC(=O)c2cccs2)cc1OC 3.28%, COc1cccc(S(=O)(=O)NCc2ccc(C(=O)NCc3ccco3)cc2)c1 13.6%, Cc1ccc(Cl)cc1NC(=S)N1CCC(c2ccccc2)C1 (stereo not drawn) 7.04%, COc1ccc(OC)c(CN2CCN(c3ccccc3OC)CC2)c1 19.8%, COc1ccc(CN2CCN(c3ccc(F)cc3)CC2)c(OC)c1OC 8.37%, COc1ccc(OC)c(CN2CCSCC2)c1 36.4%, COc1ccc(OC)c(CN2CCN(Cc3cc(OC)c(OC)c(OC)c3)CC2)c1 -7.74%, COc1ccc2oc(=O)cc(CN3CCN(Cc4ccc(OC)c(OC)c4OC)CC3)c2c1 11.2%, COc1ccc(CN2CCC(n3nccc3NC(=O)C3CC3)CC2)c(OC)c1OC 8.32%, COc1ccc(CN2CCC(N3CC(C)OC(C)C3)CC2)c(OC)c1 (stereo not drawn) 29.1%, COc1ccccc1N1CCN(Cc2ccc(OC)c(OC)c2OC)CC1 28.2%, O=C(c1ccccc1F)N1CCN(c2ccc([N+](=O)[O-])c(NCC3CCCO3)c2)CC1 (stereo not drawn) 11.1%, COc1ccc(CCNC(=O)C2CCCN2C(=O)Nc2ccc(F)cc2)cc1OC (stereo not drawn) 7.58%, O=C(CSc1nnc(NC(=O)C2CC(=O)N(c3ccccc3)C2)s1)NCC1CCCO1 (stereo not drawn) 8.28%, CN(Cc1ccccc1)c1ncc(C=O)s1 11.2%, CCCCC(=O)Nc1ccccc1CC 7.96%, C=CCN1C(=O)CS/C1=N\N=C\c1cccc([N+](=O)[O-])c1 5.94%, CCCCNS(=O)(=O)c1ccc2nc(SCC(=O)Nc3ccccc3Cl)[nH]c2c1 9.77%, CCOc1ccc(NC(=S)N2CCN(C/C=C/c3ccccc3)CC2)cc1 6.87%, Cn1c(=O)n(C)c2cc(NC(=O)CSc3ccccc3)ccc21 6.1%, CSc1ccc(CN2CCC(N3CCC(C(=O)NC4CC4)CC3)CC2)cc1 -3.51%, CSc1ccc(CN2CCC(Cc3ccccc3)CC2)cc1 15%, COc1ccc(CN2CCN(C(=O)c3ccccc3F)CC2)c(OC)c1OC -1.41%, Clc1ccc(OCCCCCN2CCOCC2)cc1 -5.93%, CCOC(=O)Cc1csc(NC(=O)c2c(C)noc2C)n1 7.91%, CCC1=C2CC[C@H]3C(=O)N(C)C(=O)[C@H]3[C@H]2[C@@]2(Cc3ccccc3)C(=NCCOC)OC(=O)N2C1=O 10.6%, C/C(=N\NC(=O)c1nnn(-c2nonc2N)c1CN1CCCCCC1)c1ccc(Br)cc1 -3.03%, CC(Oc1ccc(F)cc1)C(=O)N(Cc1ccccc1)c1c(N)n(Cc2ccccc2)c(=O)[nH]c1=O (stereo not drawn) 3.15%, CCOC(=O)Nc1ccc(C(N)=O)cc1 10%, CCOC(=O)Nc1ccc(Oc2ccccc2)cc1 1.24%, Cc1ccccc1NC(=O)COc1coc(CN2CCN(Cc3ccccc3)CC2)cc1=O 3.8%, N#Cc1ccc(-c2ccccc2)nc1Sc1ccc(F)cc1 3.11%, Cc1c(/C=N\NC(=O)C2(C)CC2(Cl)Cl)cnn1C (stereo not drawn) 2.13%, CCOc1cc(/C=C2/C(=O)N(c3ccccc3)N=C2C)ccc1OC(=O)c1cccs1 15.2%, CC(=O)Oc1ccc(/C=C2/C(=O)N(c3ccccc3)N=C2C)cc1 25%, COc1ccc(C(=O)c2coc3ccc(O)c(CN4CCCC4)c23)cc1 8.22%, CN1C2CCC1/C(=C\c1ccccc1F)C(=O)/C2=C/c1ccccc1F 7.33%, CN1C2CCC1/C(=C\c1ccccc1)C(=O)/C2=C\c1ccccc1 12.8%

— PubChem BioAssay AID624330 (Southern Research Specialized Biocontainment Screening …, 2012)
